From PubChem BioAssay
The source made the active and inactive calls.

Columns and labels:
[1] = E. coli DRC41 culture turbidity changes, primary screen, E. coli filamentation inducer project, strain DRC41, OD650, 48 h (AID 1152);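 note: E. coli MC1000 strain DRC41 lacking acrAB efflux pump and sulA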; settings: E. coli DRC41 (acrAB sulA), higher = more signal, called active from +8 up or from −8 down
[2] = small-molecule binders of probe aLefty1, primary screen, biochemical, small-molecule microarray, 635/667 nm fluorescence (AID 1153); settings: higher = more signal;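 note: score merges spot fluorescence with signal-to-noise ratio from the scanned slide images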
[3] = PSAC antagonists in infected red cells, primary screen, cell-based, P. falciparum Indochina, OD700, 1 h (AID 1154); settings: P. falciparum Indochina infected RBC osmotic lysis, higher = more signal, called active from +8 up or from −8 down
[4] = PSAC antagonists in infected red cells, primary screen, cell-based, P. falciparum Indochina, OD700, 2 h (AID 1155);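 note: lysis reports solute entry through the parasite surface anion channel PSAC; channel blockers reduce lysis of infected cells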; settings: P. falciparum Indochina infected erythrocytes, osmotic lysis OD700; higher = more signal, called active from +8 up or from −8 down
[5] = osmotic lysis modulators in infected erythrocytes, primary screen, PSAC antagonist project, cell-based, P. falciparum Indochina, OD700, 3 h (AID 1156); settings: higher = more signal, called active from +8 up or from −8 down
[6] = PSAC antagonists in infected red cells, primary screen, cell-based, P. falciparum Indochina, OD700, 18 h (AID 1157); settings: P. falciparum Indochina infected erythrocytes, osmotic lysis OD700, 18 h; higher = more signal, called active from +8 up or from −8 down
[7] = modulators of S6 phosphorylation in cells, primary screen, cell-based, A549, cytoblot, luminescence, serum-stimulated (AID 1158); settings: A549 phospho-S6 cytoblot, 5 h, higher = more signal;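 note: serum-stimulated A549 lung adenocarcinoma cells; signal is phosphorylated S6 detected by cytoblot immunostaining with HRP secondary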
[8] = target: NADPH oxidase 2 (Homo sapiens) (UniProt P04839); test: NOX2-dependent H2O2 signal modulators, primary screen, NOX inhibitor project, cell-based, HEK293-NOX2, PMA-stimulated, Amplex Red fluorescence (AID 1159); settings: 45 min, higher = more signal, called active from +8 up or from −8 down; note: test concentration not given here
[9] = target: NADPH oxidase 4 (Homo sapiens) (UniProt Q9NPH5); test: NOX4-dependent H2O2 signal modulators, primary screen, NOX inhibitor project, cell-based, HEK293-NOX4, tetracycline-induced, Amplex Red fluorescence (AID 1160); settings: 45 min, higher = more signal, called active from +8 up or from −8 down
[10] = target: NADPH oxidase 5 (Homo sapiens) (UniProt Q96PH1); test: NOX5-dependent H2O2 signal modulators, primary screen, NOX inhibitor project, cell-based, HEK293-NOX5, Amplex Red fluorescence (AID 1161); settings: HEK293-NOX5, ionomycin, 45 min, higher = more signal
Chain of NADPH oxidase 5 (Homo sapiens) (Q96PH1 whole entry, looked up): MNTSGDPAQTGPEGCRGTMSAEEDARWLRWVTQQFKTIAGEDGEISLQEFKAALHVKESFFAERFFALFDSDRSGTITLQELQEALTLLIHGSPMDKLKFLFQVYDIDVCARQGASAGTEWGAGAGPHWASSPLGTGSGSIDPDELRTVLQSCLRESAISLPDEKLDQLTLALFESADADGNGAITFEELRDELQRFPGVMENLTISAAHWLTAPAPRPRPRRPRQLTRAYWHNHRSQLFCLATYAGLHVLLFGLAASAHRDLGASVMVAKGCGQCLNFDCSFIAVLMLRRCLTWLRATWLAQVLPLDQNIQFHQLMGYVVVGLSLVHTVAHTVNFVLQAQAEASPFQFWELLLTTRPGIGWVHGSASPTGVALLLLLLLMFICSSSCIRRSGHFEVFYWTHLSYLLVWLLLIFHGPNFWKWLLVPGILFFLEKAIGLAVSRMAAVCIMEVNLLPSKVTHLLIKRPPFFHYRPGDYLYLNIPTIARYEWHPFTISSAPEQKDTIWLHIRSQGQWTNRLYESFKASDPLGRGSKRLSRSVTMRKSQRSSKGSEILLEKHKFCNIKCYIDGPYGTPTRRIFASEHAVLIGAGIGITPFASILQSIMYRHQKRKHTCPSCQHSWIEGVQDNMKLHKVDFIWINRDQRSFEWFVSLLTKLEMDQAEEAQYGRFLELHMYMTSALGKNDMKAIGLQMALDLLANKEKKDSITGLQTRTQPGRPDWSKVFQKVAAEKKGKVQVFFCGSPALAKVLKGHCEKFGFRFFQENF

Chain of NADPH oxidase 4 (Homo sapiens) (Q9NPH5 whole entry, looked up): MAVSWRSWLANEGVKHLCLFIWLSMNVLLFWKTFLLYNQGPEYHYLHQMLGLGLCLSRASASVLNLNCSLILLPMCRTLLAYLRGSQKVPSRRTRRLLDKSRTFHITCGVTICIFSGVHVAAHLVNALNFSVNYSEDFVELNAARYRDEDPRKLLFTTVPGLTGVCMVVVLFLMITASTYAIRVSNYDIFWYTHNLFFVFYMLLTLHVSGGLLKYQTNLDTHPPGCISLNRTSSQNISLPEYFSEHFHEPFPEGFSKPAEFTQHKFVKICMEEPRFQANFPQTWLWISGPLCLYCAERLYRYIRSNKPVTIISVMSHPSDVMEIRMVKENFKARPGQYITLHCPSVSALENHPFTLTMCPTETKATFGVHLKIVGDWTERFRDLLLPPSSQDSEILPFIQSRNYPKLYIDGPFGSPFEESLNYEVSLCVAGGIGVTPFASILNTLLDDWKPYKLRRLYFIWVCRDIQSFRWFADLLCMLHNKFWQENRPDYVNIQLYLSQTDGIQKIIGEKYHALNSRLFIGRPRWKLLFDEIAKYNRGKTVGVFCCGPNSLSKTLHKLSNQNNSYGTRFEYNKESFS
Chain of NADPH oxidase 2 (Homo sapiens) (P04839 whole entry, looked up): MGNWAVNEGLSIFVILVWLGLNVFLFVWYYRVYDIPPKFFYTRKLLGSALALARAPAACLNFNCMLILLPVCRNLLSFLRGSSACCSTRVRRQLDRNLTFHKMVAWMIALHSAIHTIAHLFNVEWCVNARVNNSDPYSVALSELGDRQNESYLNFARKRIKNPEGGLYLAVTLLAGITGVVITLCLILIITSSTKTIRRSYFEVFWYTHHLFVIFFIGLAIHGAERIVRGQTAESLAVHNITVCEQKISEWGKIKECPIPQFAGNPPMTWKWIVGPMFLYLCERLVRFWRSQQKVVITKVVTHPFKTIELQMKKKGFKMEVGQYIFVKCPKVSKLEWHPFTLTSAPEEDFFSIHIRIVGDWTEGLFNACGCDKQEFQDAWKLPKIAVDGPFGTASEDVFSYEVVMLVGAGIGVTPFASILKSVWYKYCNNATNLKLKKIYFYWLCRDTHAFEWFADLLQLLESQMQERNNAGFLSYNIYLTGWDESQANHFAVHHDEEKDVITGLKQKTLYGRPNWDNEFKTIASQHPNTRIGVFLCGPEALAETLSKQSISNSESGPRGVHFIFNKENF

| Structure (SMILES) | z-score [1] | composite z-score [2] | z-score [3] | z-score [4] | z-score [5] | z-score [6] | z-score [7] | z-score [8] | z-score [9] | z-score [10] |
| --- | --- | --- | --- | --- | --- | --- | --- | --- | --- | --- |
| COCC1=C2[C@@H](CCc3ccccc3)OB(O)C[C@@H]2[C@@H]2C(=O)N(C)C(=O)[C@@H]2C1 | -0.801 (inactive) | 0.0355 | 1.4 (inactive) | -0.301 (inactive) | -0.793 (inactive) | -0.015 (inactive) | -0.1 | -0.116 (inactive) | 0.762 (inactive) | 0.217 |
| NC(=O)N1C(=O)C2C(C1=O)C1C=C(CCCO)C2C(C2CC2)N1Cc1cccc(OC(F)(F)F)c1 (stereo not given) | -0.778 (inactive) | -0.195 | 1.03 (inactive) | 0.275 (inactive) | -0.351 (inactive) | 0.161 (inactive) | -0.898 | 0.699 (inactive) | -0.685 (inactive) | -0.738 |
| CC(C)C[C@@H]1NC(=O)[C@H]2C[C@@H](C(=O)NCCCCCN)[C@@H](c3cccc(OCCO)c3)N2C1=O | 1.25 (inactive) | -0.0172 | 3.07 (inactive) | -0.328 (inactive) | 2.27 (inactive) | -2.15 (inactive) | 2.13 | 1.33 (inactive) | 0.993 (inactive) | 2.1 |
| COCCOC(=O)N1C(=O)[C@@]2(c3cc(C#CCC(C(=O)OC)C(=O)OC)ccc31)[C@H](c1ccc(O)cc1)N1[C@H](c3ccccc3)[C@H](c3ccccc3)OC(=O)[C@H]1[C@@H]2C(=O)NC[C@H](O)c1ccccc1 | 1.47 (inactive) | -0.159 | 1.67 (inactive) | 0.223 (inactive) | -5.49 (inactive) | -0.0973 (inactive) | -0.158 | 1.72 (inactive) | 0.876 (inactive) | 1.32 |
| C=C(COC)/C(=C/C[C@@H](OC(C)=O)c1ccc(CO)o1)c1cc(C(=O)OC)ccc1OC | 0.265 (inactive) | 0.051 | 1.56 (inactive) | 0.362 (inactive) | 0.389 (inactive) | 0.0621 (inactive) | 0.187 | 0.184 (inactive) | -0.207 (inactive) | 0.13 |
| CN1C(=O)C2C=CC(C(O)c3ccc(I)cc3)N(Nc3ccccc3)C2C1=O (stereo not given) | -1.97 (inactive) | 0.195 | 1.9 (inactive) | 1.27 (inactive) | 1.04 (inactive) | 1.12 (inactive) | -0.919 | -0.874 (inactive) | -5.01 (inactive) | -4.14 |
| COC(=O)[C@@]1(Cc2ccc(OC)cc2)[C@H]2c3cc(C(=O)N4CCCC4)n(Cc4ccc(OC(F)(F)F)cc4)c3C[C@H]2CN1C(=O)c1ccccc1 | -1.32 (inactive) | 0.029 | 2.24 (inactive) | 0.453 (inactive) | -0.0152 (inactive) | 1.06 (inactive) | -0.174 | 1.11 (inactive) | 1.56 (inactive) | 2.4 |
| CCCCCN1CC=CC23O[C@@H]4C=CCOC(=O)[C@@H]4[C@H]2C(=O)N(CCO)[C@@H]3C1=O (stereo not given in full) | -0.23 (inactive) | -0.25 | 0.0674 (inactive) | 0.31 (inactive) | 0.266 (inactive) | 0.161 (inactive) | -0.53 | 1.52 (inactive) | 0.713 (inactive) | 1.23 |
| COc1ccc([Si](C)(C)[C@H]2[C@H](CCO)O[C@@]3(C(=O)N(Cc4ccccc4)c4ccc(N5CCOC5=O)cc43)[C@@H]2C)cc1 | -0.261 (inactive) | -0.0025 | 5.86 (inactive) | 1.9 (inactive) | -0.307 (inactive) | 0.913 (inactive) | 0.577 | -1.36 (inactive) | 1.71 (inactive) | 2.27 |
| [N-]=[N+]=NCc1ccccc1C[C@]1(C(=O)N2CCOCC2)COC(c2ccc(OCCCO)cc2)=N1 | 2.57 (inactive) | 0.691 | 26.6 (active) | 15 (active) | 3.85 (inactive) | 2.64 (inactive) | 0.338 | -3.84 (inactive) | -0.698 (inactive) | -3.14 |
| O=c1cccc(-c2ccco2)o1 | -1.13 (inactive) | -0.103 | 0.128 (inactive) | 0.0564 (inactive) | -0.394 (inactive) | 0.143 (inactive) | -0.397 | 0.523 (inactive) | -0.772 (inactive) | -0.722 |
| CN1C(=O)C2C(C1=O)C1C=C(CCCO)C2C(c2cccs2)N1Cc1cc2c(cc1Br)OCO2 (stereo not given) | -0.139 (inactive) | -0.0587 | 25.1 (active) | 15.9 (active) | 0.0521 (inactive) | 1.58 (inactive) | 0.791 | 0.196 (inactive) | 0.0713 (inactive) | 0.741 |
| Cc1cccc([C@H]2C[C@H]3C(Br)=C[C@@H]2C(=O)[C@]32CO2)c1 | -0.227 (inactive) | -0.147 | 0.969 (inactive) | 0.323 (inactive) | 0.463 (inactive) | 0.06 (inactive) | 0.209 | 0.7 (inactive) | -0.00866 (inactive) | -0.854 |
| COCCCNC(=O)[C@@]1(Sc2ccc(C)cc2)CC(=O)N(Cc2ccccc2Cl)[C@@H]1c1ccc(CO)cc1I | -0.192 (inactive) | 0.0004 | 3.44 (inactive) | 0.325 (inactive) | -0.575 (inactive) | 0.181 (inactive) | -0.487 | 1.52 (inactive) | -1.12 (inactive) | 2.08 |
| COc1cc(NN2C(C(O)c3ccc(I)cc3)C=CC3C(=O)N(c4ccccc4)C(=O)C32)cc(OC)c1OC (stereo not given) | -0.877 (inactive) | 0.365 | 2.08 (inactive) | 0.477 (inactive) | 0.481 (inactive) | -0.497 (inactive) | 1.52 | -3.15 (inactive) | -4.09 (inactive) | -6.01 |
| CC(C)CCC[C@@H](C)[C@H]1CC[C@@]2(C)C3=C(CC[C@]12C)[C@@]1(C)CC[C@H](OC(=O)c2ccccc2)C(C)(C)C1CC3 (stereo not given in full) | 2.94 (inactive) | 0.0939 | -0.44 (inactive) | -0.47 (inactive) | -0.414 (inactive) | -1.26 (inactive) | 1.64 | -0.898 (inactive) | 0.288 (inactive) | 0.465 |
| CCCC=C(CCC)[C@@H](NS(=O)(=O)c1cccc2cccnc12)c1ccc(-c2ccccc2)cc1 | -1.37 (inactive) | 0.396 | 0.012 (inactive) | 0.451 (inactive) | 1.24 (inactive) | 0.913 (inactive) | 0.389 | -0.876 (inactive) | 1.59 (inactive) | 2.39 |
| COCCOC(=O)N1C(=O)[C@@]2(c3cc(C#CC4=CCCCC4)ccc31)[C@H](c1ccc(O)cc1)N1[C@H](c3ccccc3)[C@H](c3ccccc3)OC(=O)[C@H]1[C@@H]2C(=O)NC[C@H](O)c1ccccc1 | 0.289 (inactive) | 0.0406 | 1.8 (inactive) | 0.44 (inactive) | -0.164 (inactive) | 0.368 (inactive) | -0.147 | 1.5 (inactive) | 0.547 (inactive) | 1.55 |
| C=C(C)C1CCC(C(O)C2C=CC3C(=O)N(C)C(=O)C3N2Nc2cc(OC)c(OC)c(OC)c2)CC1 (stereo not given) | -1.67 (inactive) | 0.361 | 0.541 (inactive) | 0.61 (inactive) | -0.256 (inactive) | 0.901 (inactive) | -0.681 | -1.86 (inactive) | -2.78 (inactive) | -2.92 |
| Cc1c(NC(=O)/C(C#N)=C/c2ccccc2Cl)c(=O)n(-c2ccccc2)n1C | 1.32 (inactive) | -0.296 | 0.471 (inactive) | -1.52 (inactive) | -0.945 (inactive) | -1.34 (inactive) | 1.22 | -3.65 (inactive) | -0.56 (inactive) | 0.29 |
| C[C@]1(C(=O)NCCN2CCOCC2)c2ccccc2C(=O)N(Cc2cc(F)cc(C(F)(F)F)c2)[C@H]1c1ccc(CO)cc1 | 1.28 (inactive) | 0.0892 | 5.73 (inactive) | 0.651 (inactive) | 1.24 (inactive) | 0.28 (inactive) | 0.523 | 0.51 (inactive) | 0.798 (inactive) | -0.291 |
| C=C(COC)/C(=C/C[C@@H](OC(=O)c1ccncc1)c1ccccc1OCCO)c1cc(C(=O)OC)ccc1OC | 0.132 (inactive) | -0.0654 | 23.5 (active) | 6 (inactive) | 1.74 (inactive) | 1.02 (inactive) | 0.171 | -0.97 (inactive) | -1.4 (inactive) | -2.07 |
| O=C1C2C=CC(C(O)c3ccc(I)cc3)N(Nc3ccccc3)C2C(=O)N1c1ccccc1 (stereo not given) | -1.11 (inactive) | 0.437 | 6.92 (inactive) | 2.42 (inactive) | -0.166 (inactive) | 1.83 (inactive) | -1.21 | -1.88 (inactive) | -3.86 (inactive) | -2.54 |
| COc1ccc(C(O)C2C=CC3C(=O)N(c4ccccc4)C(=O)C3N2Nc2ccccc2)cc1 (stereo not given) | -1.04 (inactive) | 0.411 | 10.9 (active) | 2.15 (inactive) | 0.332 (inactive) | 1.27 (inactive) | -1.44 | -2.06 (inactive) | -3.23 (inactive) | -2.84 |
| CN1C(=O)C2C=CC(C(O)c3ccc(F)cc3)N(NC(=O)OC(C)(C)C)C2C1=O (stereo not given) | -1.73 (inactive) | 0.101 | -0.468 (inactive) | 0.477 (inactive) | 0.008 (inactive) | 0.901 (inactive) | -1.28 | -0.46 (inactive) | -0.56 (inactive) | -0.481 |
| CC(C)(C)OC(=O)CC[C@]1(C(=O)N2CCCCC2)COC(c2ccc(OCCCO)cc2)=N1 | 1.12 (inactive) | -0.403 | 22.2 (active) | 5.22 (inactive) | 1.11 (inactive) | 0.663 (inactive) | -0.515 | -2.59 (inactive) | 0.0723 (inactive) | -2.08 |
